KCNQ2 pot = enhances the rat KCNQ2 potassium channel. CHO-K1 KCNQ2, FluxOR thallium flux fluorescence; active compounds read high. 310,000 compounds, 0.54% hits. B-score at 10 µM. AID 2239;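 active = fluorescence ratio B-score at least 3 SD of library B-scores, with initial fluorescence B-score within 3 of them, cut at about 5.3 in these data; same plate scores as AID 2156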;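 note: B-score of peak minus minimum over baseline fluorescence ratio after K+ and Tl+ stimulus; positive B-score means potentiation of KCNQ2 with more thallium influx and brighter signal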
Target sequence (O88943 whole entry, looked up): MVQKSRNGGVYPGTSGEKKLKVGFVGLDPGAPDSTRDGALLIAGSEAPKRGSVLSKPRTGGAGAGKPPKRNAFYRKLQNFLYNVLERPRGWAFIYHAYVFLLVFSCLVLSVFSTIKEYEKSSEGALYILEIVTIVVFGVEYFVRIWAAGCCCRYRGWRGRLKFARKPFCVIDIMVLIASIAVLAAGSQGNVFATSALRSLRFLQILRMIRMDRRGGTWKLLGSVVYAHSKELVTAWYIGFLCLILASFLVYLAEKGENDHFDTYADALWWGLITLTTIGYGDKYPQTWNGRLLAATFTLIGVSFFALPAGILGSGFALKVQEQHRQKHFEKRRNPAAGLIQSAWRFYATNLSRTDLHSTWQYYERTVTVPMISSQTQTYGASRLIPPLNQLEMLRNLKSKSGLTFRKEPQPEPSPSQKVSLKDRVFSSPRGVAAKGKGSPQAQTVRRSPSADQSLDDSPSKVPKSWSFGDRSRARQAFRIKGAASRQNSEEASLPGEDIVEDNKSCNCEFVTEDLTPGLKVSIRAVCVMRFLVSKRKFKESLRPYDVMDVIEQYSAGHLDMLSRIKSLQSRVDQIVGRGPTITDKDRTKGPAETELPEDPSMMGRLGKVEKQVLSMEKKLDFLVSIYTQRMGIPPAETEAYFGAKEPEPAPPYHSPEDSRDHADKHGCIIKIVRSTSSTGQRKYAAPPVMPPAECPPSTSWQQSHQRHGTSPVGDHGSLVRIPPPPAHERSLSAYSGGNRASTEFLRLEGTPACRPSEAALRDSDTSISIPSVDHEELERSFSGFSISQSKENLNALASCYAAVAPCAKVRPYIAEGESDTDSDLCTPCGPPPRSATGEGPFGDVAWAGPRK
KCNQ2 inh = inhibitors of rat KCNQ2 potassium channel | CHO-K1 KCNQ2, FluxOR thallium flux, 20 min; active compounds read low | B-score at 10 µM | 310,000 compounds, 1.1% hits | AID 2156;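 active = fluorescence ratio B-score at most minus 3 library SDs, with starting brightness B-score within 2 library SDs, cut at about -5.5 in these data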
An asterisk follows results filed as active; i = inactive; x = no result given. An excerpt weighted towards active compounds, which were near 1.6% of everything screened.

SMILES	KCNQ2 pot	KCNQ2 inh
O=C(Cc1ccccc1)Nn1c(-c2ccccc2F)nc2ccccc2c1=O	9.4*	i
CC(C)n1c(SCC(=O)NCc2ccco2)nnc1C1CC1	x	i
COc1ccccc1CCC(=O)Nc1ccc(C)cc1Cl	x	i
O=C(Nc1ccccc1F)C1CC1c1ccccc1 (stereo unspecified)	4.2	i
CC12CCC(C(=O)NCc3ccc4c(c3)OCO4)(C(=O)C1=O)C2(C)C (stereo unspecified)	0.07	i
O=C(NCC1CCCN(Cc2ccc3nonc3c2)C1)c1cccc(C(F)(F)F)c1 (stereo unspecified)	-5.7	-5.7*
Oc1ccccc1Nc1nc(NCc2ccccc2)c2ccccc2n1	x	i
COc1c2ccc(C(=O)NCCCCc3ccccc3)cc2nn1C	1.2	i
COc1ccc(C(=O)NC(=S)Nc2cccc3ncccc23)cc1[N+](=O)[O-]	x	i
CCOc1ccc(S(=O)(=O)N2CCN(c3ccc(C)cc3C)CC2)cc1	-7	-7*
O=C(C1=C[C@H](c2ccccc2)C[C@H](OCc2ccc(CO)cc2)O1)N1CCN(Cc2ccccc2)CC1	x	i
C=CCc1ccc(OCCCNC2CCCC2)c(OC)c1	x	i
O=C(Nc1ccccn1)c1cc(-c2cccc(Cl)c2)nc2ccccc12	-5.6	-5.6*
Cc1onc(-c2c(F)cccc2Cl)c1C(=O)OCC(=O)NC(c1ccccc1)c1ccccc1	-5.6	-5.6*
COc1ccc(CNC(=O)Cn2cc3c(n2)CCCCC3)cc1	0.78	i
CCc1cccc(CC)c1NC(=O)c1ccccc1CCc1ccccc1	-6.1	-6.1*
CC(=O)Oc1ccc(N(C(C)=O)S(=O)(=O)c2ccc(C)c([N+](=O)[O-])c2)cc1	1.2	i
CCCC1=Nc2cc(C(=O)N3CCC(C(=O)OCC)CC3)ccc2Sc2ccccc21	x	i
Cc1cccc(CSc2nc3sc(C)c(C)c3c(=O)n2Cc2ccco2)c1	0.57	i
COc1ccc(C(C)=O)cc1CSc1nnc(-c2ccccc2O)n1-c1ccccc1	0.88	i
COc1cccc(NC(=O)N(Cc2ccco2)C(C)c2cccs2)c1 (stereo unspecified)	0.15	i
Cc1sc2ncnc(SCC(=O)N3CCN(C(=O)c4ccco4)CC3)c2c1C	0.17	i
c1csc(-c2noc(COc3ccc4c(c3)CCCC4)n2)c1	-6	-6*
CCCCC(C(=O)NC1CCCC1)N(Cc1ccco1)C(=O)Cn1nnc(-c2ccc(F)cc2)n1 (stereo unspecified)	-7.2	-7.2*
Cc1ccccc1-n1nc2c(c1NC(=O)c1ccc(Br)o1)CSC2	-5.9	-5.9*
SMILES	KCNQ2 pot	KCNQ2 inh
CCn1c(C)c(C)c2cc(C(=O)N3CCc4ccccc4C3)ccc21	-6	-6*
O=C1C(Cl)=C(N2CCCCC2)C(=O)C(Cl)=C1c1cnc(N2CCCCC2)s1	x	i
Nc1nc(CSCCO)nc(Nc2ccccc2)n1	0.22	i
Cc1ccccc1NS(=O)(=O)c1ccc(OCC(=O)N2CCCC2)cc1	x	i
O=C(CCc1nnc2ccc(NCc3ccco3)nn12)N1CCN(c2ccc(F)cc2)CC1	x	i
CCc1cc(C(=O)N2CCCc3ccccc32)sc1C	x	i
Cc1ccc(CN2CCN(/N=C\C=C\c3ccccc3)CC2)cc1	x	i
CC(/C=C1\SC(=S)N(NC(=O)c2ccccc2C)C1=O)=C\c1ccccc1	x	i
O=C(CSc1nnc(Cc2ccccc2)n1Cc1ccco1)NC12CC3CC(CC(C3)C1)C2	-7.7	-7.7*
COc1cc(C(=O)NC(=S)Nc2ccc(N3CCCC3)cc2)cc(OC)c1OC	0.34	i
CCCC[C@@H]1C[C@H]1[C@@H](NC(=O)c1ccco1)c1ccc(Cl)cc1	x	i
CCOc1ccc(C(=O)NC(Cc2ccccc2)C(=O)OC)cc1 (stereo unspecified)	x	i
Cc1cccc(-c2oc3ccccc3c2C#CCCO)c1	x	i
CCC(C)C(NS(=O)(=O)c1ccc(C)cc1)C(=O)NCCCN1CCOCC1 (stereo unspecified)	-5.6	-5.6*
O=C(NCc1ccccc1)c1nc(S(=O)(=O)Cc2ccccc2)ncc1Cl	x	i
O=C(O)c1cc(NC(=O)c2ccc(Cl)c([N+](=O)[O-])c2)cc(C(=O)O)c1	0.26	i
COc1cccc(C(C)NC(=O)Cc2cccs2)c1 (stereo unspecified)	1.3	i
O=C(NCCc1ccccc1Cl)C1CCC(=O)N(C2CCCCCC2)C1 (stereo unspecified)	0.11	i
CCc1ccccc1NC(=O)NC1CCCCCCC1	2.1	i
COc1cc(/C=N/NC2=NC(C)(C)Cc3ccccc32)cc(OC)c1OC	-5.6	-5.6*
Cc1ccc(C)c(N(CC(=O)NC2CCCC2)C(=O)c2oc(C(C)(C)C)cc2C)c1	-6.6	-6.6*
CCCCCCOC(=O)C(C#N)c1nc2ccccc2nc1N1CCN(C)CC1 (stereo unspecified)	-5.7	-5.7*
Cc1nn(Cc2ccc(C(=O)N3c4ccc(F)cc4CCC3C)o2)c(C)c1Br (stereo unspecified)	-7.6	-7.6*
O=C(Nc1nc(=S)ss1)c1ccc(Cl)cc1Cl	17*	i
O=C(COC(=O)c1ccccc1Nc1ccccc1)Nc1ccccc1	5.8*	i
SMILES	KCNQ2 pot	KCNQ2 inh
Clc1ncnc2scc(-c3ccccc3)c12	1.3	i
CCn1c(=O)c([N+](=O)[O-])c(Cl)c2ccccc21	-6.7	-6.7*
Oc1ccc(Cl)cc1C1=NNC(c2cccs2)C1 (stereo unspecified)	12*	i
COc1ccc(-c2cc(C(=O)N(C)Cc3ccccc3F)c3ccccc3n2)cc1OC	x	i
CC(C)c1ccc(NC(=O)NCc2cccnc2)cc1	x	i
OC(c1ccc(F)cc1)(C1CCCCC1)C(CN1CCOCC1)c1ccccc1 (stereo unspecified)	-5.7	-5.7*
Cc1ccc(-c2cc(C(=O)NC3=NCCS3)c3cc(Br)ccc3n2)o1	-6.3	-6.3*
Cn1nc(C(F)(F)F)c(/C=N/OC(=O)c2ccccc2)c1SCc1ccc(Cl)cc1	x	i
C=CCn1c(=O)c(C(=O)Nc2ccc(C)cc2)c(O)c2ccccc21	x	i
CCCOc1ccc(CN(CCC#N)C(=S)NC(=O)c2ccccc2)cc1	7.1*	i
O=C(Nc1ccccc1)NC1CCCCC1	0.04	i
O=C(CP(=O)(c1ccccc1)c1ccccc1)N/N=C/c1cc(Br)cc(Br)c1O	0.74	i
NC(=O)c1ccccc1NC(=S)NC(=O)c1ccc(Br)o1	x	i
COc1cccc(OC)c1C(=O)Nc1ccccc1N1CCCCC1	x	i
COc1ccc(Nc2cc(C)nc(N3CCN(C(=O)c4ccc5c(c4)OCO5)CC3)n2)cc1	0.03	i
CN(C)CC/C=C1\c2ccc(F)cc2Sc2cc(F)c(Cl)cc21	x	i
O=C(NCc1ccc(F)cc1)C(c1ccc(Cl)cc1)N(C(=O)c1csnn1)C1CC1 (stereo unspecified)	x	i
CCCc1cc(=O)n2[nH]c(SCc3ccc(Cl)cc3)nc2n1	1.7	i
Cc1ccc(CNC(=O)C(Cc2ccccc2)NS(=O)(=O)c2ccc(Br)s2)cc1 (stereo unspecified)	x	i
CC1=C(/C=C/C(C)=C/C=C/C(C)=C\C(=O)O)C(C)(C)CCC1	-7.7	-7.7*
CC1CCN(C(=O)CSc2ccc(-c3ccc(F)cc3)nn2)CC1	1.1	i
CCN(C(=O)c1cc2c(=O)[nH]c3ccc(C)cc3c2s1)c1ccccc1C	0.05	i
O=c1c2ccccc2nc(-c2ccccc2)n1O	0.66	i
